# Source: publication PMC5540273 (PLoS ONE, 2017)
# Legend:
# Conditions in all cases: concentration: 1 μM, replicates: in singlicate; n = 1
# [1] = test system: HPK1
# [2] = test system: HUNK
# [3] = test system: ICK
# [4] = test system: IGF1R
# [5] = test system: T1, IKK-alpha
# T1 construct: gene CHUK
# [6] = test system: T2, IKK-beta
# T2 construct: gene IKBKB
# [7] = test system: T3, IKK-epsilon
# T3 construct: gene IKBKE
# [8] = test system: INSRR
# [9] = test system: INSR
# [10] = test system: IRAK1
# [11] = test system: IRAK3
# [12] = test system: IRAK4
# [13] = test system: ITK
# [14] = test system: JAK1(JH1domain-catalytic)
# [15] = test system: JAK1(JH2domain-pseudokinase)
# [16] = test system: JAK2(JH1domain-catalytic)
# [17] = test system: JAK3(JH1domain-catalytic)
# [18] = test system: T4, JNK1
# T4 construct: gene MAPK8
# [19] = test system: T5, JNK2
# T5 construct: gene MAPK9
# [20] = test system: T6, JNK3
# T6 construct: gene MAPK10
# 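Note: KINOMEscan kinase panel screen.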
Structure (SMILES),%Inh [1],%Inh [2],%Inh [3],%Inh [4],%Inh [5],%Inh [6],%Inh [7],%Inh [8],%Inh [9],%Inh [10],%Inh [11],%Inh [12],%Inh [13],%Inh [14],%Inh [15],%Inh [16],%Inh [17],%Inh [18],%Inh [19],%Inh [20]
COc1cc2ncn(-c3cc(OCc4sccc4Cl)c(C(N)=O)s3)c2cc1OC [GSK448459],52%,0%,12%,0%,0%,0%,0%,0%,0%,35%,0%,4%,12%,0%,0%,2%,0%,20%,11%,7%
COc1cc2c(cc1OC[C@@H](O)CO)ncc1c3ccc(C#N)cc3[nH]c21,0%,0%,0%,0%,51%,35%,40%,0%,0%,97.2%,67%,99.9%,13%,0%,11%,3%,59%,15%,0%,0%
O=C(NCCNc1ccnc(Nc2ccc(F)cc2)n1)c1cc2ccccc2s1 [GSK1379874],33%,12%,0%,0%,0%,0%,22%,0%,0%,16%,0%,10%,6%,12%,0%,0%,0%,13%,0%,0%
Nc1nc(-c2ccc3c(N)n[nH]c3c2)cc(N2CCCC2)n1 [GSK2227430],39%,0%,0%,0%,0%,0%,40%,0%,0%,0%,0%,2%,0%,0%,11%,0%,0%,5%,12%,0%
O=c1cc(N2CCOCC2)nc2n(Cc3cccc(Cl)c3Cl)c(C3CC3)nn12 [GSK2358994],14%,0%,4%,0%,0%,0%,0%,0%,0%,0%,0%,0%,4%,9%,3%,6%,0%,19%,0%,0%
CC(C)(C)n1cnc2c(N)ncnc21 [SKF-97359],33%,19%,31%,0%,0%,0%,0%,0%,0%,0%,0%,0%,4%,0%,0%,0%,18%,20%,0%,2%
Cc1cccc(-c2nc(Nc3ccc4ncsc4c3)c3ccccc3n2)n1 [GW867588],0%,45%,17%,0%,15%,0%,4%,0%,0%,40%,0%,0%,30%,0%,62%,0%,0%,2%,8%,0%
Cc1cccc(Cn2ccn3c(=O)cc(N4CCOCC4)nc23)c1 [GSK2297542],37%,0%,5%,29%,0%,0%,15%,0%,9%,20%,20%,7%,24%,14%,0%,0%,0%,17%,31%,8%
Nc1nccc(-c2c(-c3ccc(F)cc3)ncn2C2CCN(CC(F)(F)F)CC2)n1 [SB-236560],48%,0%,63%,0%,7%,0%,54%,21%,0%,29%,0%,0%,0%,0%,0%,0%,29%,63%,91.3%,89%
COc1cc2c(cc1OCCN1CCN(C)CC1)ncc1c3ccc(C#N)cc3[nH]c21,11%,0%,10%,0%,44%,29%,70%,0%,0%,97.2%,84%,100%,38%,0%,60%,52%,93.4%,19%,0%,0%
Cn1cc(-c2ccc3c(c2)CCN3C(=O)Cc2ccccc2Cl)c2c(N)ncnc21 [GSK2608885],64%,7%,5%,95.5%,0%,0%,37%,90.5%,48%,0%,32%,0%,4%,0%,2%,0%,56%,19%,55%,6%
CN(C1=C(c2ccccc2)C(=O)NC1=O)c1ccccc1 [SB-334860],0%,0%,13%,12%,0%,0%,27%,0%,5%,0%,0%,0%,0%,0%,6%,0%,14%,0%,21%,15%
Cl.Nc1ncnc2occ(-c3ccc(NC(=O)Nc4cc(C(F)(F)F)ccc4F)cc3)c12 [SB-707548],85%,15%,5%,5%,86%,35%,63%,0%,23%,35%,0%,3%,9%,50%,7%,59%,23%,9%,94.9%,12%
Cc1nnc(-c2ccc3ncc(-c4ccc(S(C)=O)cc4)n3c2)o1 (stereo not drawn),0%,0%,22%,0%,15%,21%,0%,0%,2%,7%,23%,15%,7%,11%,0%,0%,0%,22%,18%,24%
NS(=O)(=O)c1cccc(-c2ccc3ncc(N4CCOCC4)nc3c2)c1 [GSK1535721],37%,0%,0%,2%,0%,0%,34%,0%,7%,1%,0%,11%,3%,8%,5%,0%,0%,3%,0%,0%
